The source of these data is PubChem BioAssay.

Experiment [1] in a line: antimalarial activity against Dd2 strain (AID 2302;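 active means growth inhibition above 50% at the single 2 µM test dose, taken to imply half-maximal potency below 2 µM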;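 further: 0% = DMSO untreated growth and 100% = chloroquine plus artemisinin killed control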). As to conditions: P. falciparum Dd2 in RBCs, LDH growth readout, 72 h; at 2 µM; active compounds read high.
Experiment [2] can be described thus: HepG2 cytotoxicity, primary screen, cytotoxicity control for P. falciparum antimalarial project, cell-based, ATP luminescence (AID 2303;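 active means inhibition above 50%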;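 further: 0% = DMSO wells and 100% = digitonin-killed cells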). The note with it: HepG2 viability, 24-48 h, at 10 µM, active compounds read high.
In experiment [3] the target is L-lactate dehydrogenase (Plasmodium falciparum (isolate CDC / Honduras)) (UniProt Q27743). Kind of experiment: PfLDH activity inhibition – cell lysate, 3D7 strain, counter-screen for P. falciparum growth inhibition project (AID 2304).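 Further: 0% = vehicle and 100% = reference inhibitor.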 As to conditions: P. falciparum 3D7 crude extract, LDH APAD/NBT absorbance; at 2 µM; active compounds read high. For orientation: The purpose of a counterscreen is to sort out artefacts and off-target activity.

Experiment [4] can be described thus: inhibition of 3D7 malaria parasite growth – strain 3D7 (AID 2306).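 Further: 0% = DMSO wells and 100% = chloroquine plus artemisinin control wells.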 As to conditions: P. falciparum 3D7 erythrocytic growth, LDH absorbance, 72 h; at 2 µM; active compounds read high.
The target in experiment [5] is Calcium-dependent protein kinase 1 (Plasmodium falciparum (isolate 3D7)) (UniProt P62344). In words: PfCDPK1 kinase inhibitors, biochemical, TCAMS library (AID 1159585; cut-off not given, nearly all actives have IC50 up to about 0.98 µM;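 further: inhibitors leave more ATP so luminescence rises with inhibition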). The note with it: recombinant PfCDPK1, Kinase-Glo ATP depletion luminescence. (In general: In Kinase-Glo more light means more ATP remaining.)
In experiment [6] the target is Plasmodium falciparum protein kinase 6 (PK6, PF3D7_1337100) (UniProt Q8IDW1). In words: PfPK6 kinase inhibitors, biochemical, TCAMS library (AID 1159586). As to conditions: recombinant PfPK6, Kinase-Glo ATP depletion luminescence.
The target of experiment [7] is Protein kinase 7 (PK7), Plasmodium falciparum 3D7 (PF3D7_0213400) (UniProt Q7YTF7). Kind of experiment: inhibition of Plasmodium PK7 catalytic activity – biochemical, TCAMS antimalarial set, Kinase-Glo luminescence (AID 1159587). The note with it: recombinant PfPK7, Kinase-Glo ATP depletion luminescence.
Experiment [8] concerns the target Calcium-dependent protein kinase 4 (Plasmodium falciparum (isolate 3D7)) (UniProt Q8IBS5). Kind of experiment: PfCDPK4 kinase inhibitors, biochemical, TCAMS library (AID 1159588; cut-off not given, nearly all actives have IC50 up to about 0.91 µM). As to conditions: recombinant PfCDPK4, Kinase-Glo ATP depletion luminescence.

Values without a mark were called inactive. For some assays here: Entries with a potency or affinity are not part of this list. Calls of active or inactive are those of the source. Unless noted, how the calls were made is not given here.

Sequence of Calcium-dependent protein kinase 4 (Plasmodium falciparum (isolate 3D7)) (Q8IBS5 whole entry, looked up): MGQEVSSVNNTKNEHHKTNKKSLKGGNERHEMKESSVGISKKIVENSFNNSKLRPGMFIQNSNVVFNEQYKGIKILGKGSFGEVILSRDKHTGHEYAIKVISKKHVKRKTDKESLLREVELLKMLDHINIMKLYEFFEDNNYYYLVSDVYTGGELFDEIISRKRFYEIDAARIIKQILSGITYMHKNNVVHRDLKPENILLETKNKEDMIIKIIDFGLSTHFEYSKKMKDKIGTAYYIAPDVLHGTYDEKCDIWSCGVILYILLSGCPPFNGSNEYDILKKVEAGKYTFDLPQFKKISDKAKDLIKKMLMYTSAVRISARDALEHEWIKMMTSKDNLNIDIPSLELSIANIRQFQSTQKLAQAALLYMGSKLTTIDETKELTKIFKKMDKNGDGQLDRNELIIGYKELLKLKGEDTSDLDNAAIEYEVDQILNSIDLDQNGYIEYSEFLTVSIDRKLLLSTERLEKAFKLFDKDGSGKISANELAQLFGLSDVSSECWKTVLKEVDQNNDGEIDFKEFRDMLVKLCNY
Sequence of Protein kinase 7 (PK7), Plasmodium falciparum 3D7 (PF3D7_0213400) (Q7YTF7 1-343): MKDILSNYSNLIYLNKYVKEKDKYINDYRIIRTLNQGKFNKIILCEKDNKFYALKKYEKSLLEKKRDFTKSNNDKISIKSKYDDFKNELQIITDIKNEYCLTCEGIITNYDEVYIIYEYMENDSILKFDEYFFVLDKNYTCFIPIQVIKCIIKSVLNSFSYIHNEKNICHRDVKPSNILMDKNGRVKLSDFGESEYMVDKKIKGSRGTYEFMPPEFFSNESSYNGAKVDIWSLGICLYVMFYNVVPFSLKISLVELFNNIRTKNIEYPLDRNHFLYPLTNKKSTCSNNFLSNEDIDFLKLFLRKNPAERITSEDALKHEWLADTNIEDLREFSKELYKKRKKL
Sequence of Plasmodium falciparum protein kinase 6 (PK6, PF3D7_1337100) (Q8IDW1 1-305): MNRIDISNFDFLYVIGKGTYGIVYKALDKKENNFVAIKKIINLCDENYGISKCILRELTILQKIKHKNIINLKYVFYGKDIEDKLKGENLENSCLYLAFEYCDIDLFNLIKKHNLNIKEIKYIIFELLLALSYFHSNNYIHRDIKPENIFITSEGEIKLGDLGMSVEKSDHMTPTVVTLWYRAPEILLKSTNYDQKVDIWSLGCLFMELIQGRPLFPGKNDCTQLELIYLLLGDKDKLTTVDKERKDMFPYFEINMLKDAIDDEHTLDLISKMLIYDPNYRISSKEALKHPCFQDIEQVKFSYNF
Sequence of L-lactate dehydrogenase (Plasmodium falciparum (isolate CDC / Honduras)) (Q27743 whole entry, looked up): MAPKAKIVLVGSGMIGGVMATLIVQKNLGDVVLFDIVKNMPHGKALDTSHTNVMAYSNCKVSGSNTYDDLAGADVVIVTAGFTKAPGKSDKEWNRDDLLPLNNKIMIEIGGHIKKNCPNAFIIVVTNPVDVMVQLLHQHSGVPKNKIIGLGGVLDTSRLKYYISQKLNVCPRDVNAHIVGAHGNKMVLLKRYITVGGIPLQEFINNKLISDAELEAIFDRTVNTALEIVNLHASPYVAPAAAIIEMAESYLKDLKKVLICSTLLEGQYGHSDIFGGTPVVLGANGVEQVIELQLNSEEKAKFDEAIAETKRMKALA
Sequence of Calcium-dependent protein kinase 1 (Plasmodium falciparum (isolate 3D7)) (P62344 whole entry, looked up): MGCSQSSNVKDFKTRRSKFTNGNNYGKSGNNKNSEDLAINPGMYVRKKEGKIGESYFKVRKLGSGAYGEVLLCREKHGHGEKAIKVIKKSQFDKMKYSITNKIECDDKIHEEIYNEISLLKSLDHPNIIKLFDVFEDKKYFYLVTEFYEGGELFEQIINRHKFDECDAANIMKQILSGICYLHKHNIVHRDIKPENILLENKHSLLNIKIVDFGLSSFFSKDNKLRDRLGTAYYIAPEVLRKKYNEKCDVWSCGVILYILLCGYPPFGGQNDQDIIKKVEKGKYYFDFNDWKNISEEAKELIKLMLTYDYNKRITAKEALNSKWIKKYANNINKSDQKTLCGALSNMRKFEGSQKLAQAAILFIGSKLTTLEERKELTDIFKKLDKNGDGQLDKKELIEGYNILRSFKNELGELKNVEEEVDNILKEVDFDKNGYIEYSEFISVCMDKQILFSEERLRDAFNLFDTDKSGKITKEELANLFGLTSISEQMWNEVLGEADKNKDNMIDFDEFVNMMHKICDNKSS

Usually inhibition stands for the drop in the measured response relative to a control, in per cent. Regarding `COc1cc(OC)c(NC(=O)COc2ccc(C)cc2)cc1Cl`, the values for the growth inhibition in experiment [1] and in experiment [4] were 90% (active) and 86% (active), respectively. For the same compound, the figures for the inhibition in experiment [2] and in experiment [3] were -7% and 3%, respectively. For the same compound, the result in experiment [5], in experiment [6], in experiment [7] and in experiment [8] was inactive.
As for `Cc1c(C)c2c(c(C)c1O)CC[C@](C)(C(=O)N1CCC(CCN3CCC(c4c[nH]c5ccccc45)CC3)CC1)O2`, the growth inhibition in experiment [1] was 74% (active); in experiment [4], 99% (active). Moreover, the inhibition in experiment [2] was 31%; in experiment [3], 0%. For the same compound, the outcome in experiment [5], in experiment [6], in experiment [7] and in experiment [8] was inactive.
On to `O=C(Oc1ccc(C2CNCCc3c2cc(OC(=O)c2ccc(O)cc2)c(OC(=O)c2ccc(O)cc2)c3Cl)cc1)c1ccc(O)cc1` (configuration not stated), for which the growth inhibition in experiment [1] is 60% (active); in experiment [4], 90% (active). Moreover, the inhibition in experiment [2] was -2%; in experiment [3], 0%. The outcome in experiment [5], in experiment [6], in experiment [7] and in experiment [8] was inactive.
On to `CCCCc1ccc(NC(=O)Nc2cccc(CCNCc3ccccc3)c2)cc1`, for which the results for the growth inhibition in experiment [1] and in experiment [4] were 13% and 94% (active), respectively. Also, the inhibition in experiment [2] is 3%; in experiment [3], 2%. Further, the outcome in experiment [5], in experiment [6], in experiment [7] and in experiment [8] was inactive.
Regarding `Cc1cccc2[nH]c(-c3ccc(-c4cccc(NC(=O)NCc5ccc(F)cc5)c4)cc3)nc12`, the growth inhibition in experiment [1] was 100% (active); in experiment [4], 101% (active). Besides, the inhibition in experiment [2] was 82% (active); in experiment [3], -1%. In addition, the outcome in experiment [5], in experiment [6], in experiment [7] and in experiment [8] was inactive.
In the case of `O=C(/C=C/C=C/c1ccc(Cl)c(Cl)c1)NCCCCCN1CCCC2CCCCC21` (configuration not stated), the results for the growth inhibition in experiment [1] and in experiment [4] were 48% and 91% (active), respectively. The inhibition in experiment [2] was 41%; in experiment [3], -5%. Also, the outcome in experiment [5], in experiment [6], in experiment [7] and in experiment [8] was inactive.
As to `Cc1ccc(CNC(=O)[C@H](CC(C)C)Nc2cc(C)nc(Nc3ccccc3)n2)cc1`, the growth inhibition was 19% in experiment [1] and 97% (active) in experiment [4]. Besides, the inhibition was 12% in experiment [2] and -1% in experiment [3]. For the same compound, the outcome in experiment [5], in experiment [6], in experiment [7] and in experiment [8] was inactive.
`Cc1cccc2[nH]c(-c3cccc(-c4cccc(NC(=O)CC5NC(=O)c6ccccc65)c4)c3)nc12` (configuration not stated): the growth inhibition is 49% in experiment [1] and 92% (active) in experiment [4]. Also, the inhibition in experiment [2] is 8%; in experiment [3] it was -1%. For the same compound, the result in experiment [5], in experiment [6], in experiment [7] and in experiment [8] was inactive.
As for `CC(Cc1ccc(NC(=O)c2ccc(CC(C)NCc3ccc(Cl)c(Cl)c3)cc2)cc1)NCCc1cccc(Cl)c1` (configuration not stated), the growth inhibition in experiment [1] is 33%; in experiment [4], 92% (active). For the same compound, the values for the inhibition in experiment [2] and in experiment [3] were 26% and 4%, respectively. In addition, the result in experiment [5], in experiment [6], in experiment [7] and in experiment [8] was inactive.
As to `Cn1cccc1CCNCc1ccc(-c2cccc(-c3nc4ccccc4[nH]3)c2)cc1`, the growth inhibition in experiment [1] was 66% (active); in experiment [4], 88% (active). Besides, the inhibition in experiment [2] was 1%; in experiment [3], 3%. In addition, the outcome in experiment [5], in experiment [6], in experiment [7] and in experiment [8] was inactive.
For the compound `CC(C)c1nc(N2CCN(C(=S)NCc3ccccc3)CC2)c(C#N)c2c1COC(C)(C)C2`, the growth inhibition in experiment [1] was 100% (active); in experiment [4], 99% (active). Besides, the inhibition in experiment [2] is -7%; in experiment [3], 6%. For the same compound, the outcome in experiment [5], in experiment [6], in experiment [7] and in experiment [8] was inactive.
Regarding `Cc1cccn2c(=O)c3cc(C(=O)NCCc4ccccc4)c(=N)n(CCCOC(C)C)c3nc12`, the growth inhibition in experiment [1] is 40%; in experiment [4], 101% (active). Besides, the inhibition in experiment [2] is 19%; in experiment [3] it was -3%. The outcome in experiment [5], in experiment [6], in experiment [7] and in experiment [8] was inactive.
With `Cc1cnc2ccc(NS(=O)(=O)c3sc4ccc(Cl)cc4c3C)cc2c1N1CCNCC1`, the growth inhibition was -1% in experiment [1] and 99% (active) in experiment [4]. Further, the inhibition in experiment [2] was -9%; in experiment [3] it was 4%. For the same compound, the outcome in experiment [5], in experiment [6], in experiment [7] and in experiment [8] was inactive.
As to `Nc1ncnc2c1ncn2C(CO)Cc1ccc(O)cc1` (configuration not stated), the values for the growth inhibition in experiment [1] and in experiment [4] were 0% and 93% (active), respectively. In addition, the inhibition was -5% in experiment [2] and -2% in experiment [3]. Moreover, the outcome in experiment [5], in experiment [6], in experiment [7] and in experiment [8] was inactive.
With `O=C(Cc1cnc[nH]1)Nc1ccc(-c2ccc(-c3nc4ccccc4[nH]3)s2)cc1`, the growth inhibition in experiment [1] is 34%; in experiment [4], 90% (active). Further, the inhibition was 44% in experiment [2] and 1% in experiment [3]. Also, the result in experiment [5], in experiment [6], in experiment [7] and in experiment [8] was inactive.
In the case of `NCC1CCCN1Cc1cccc(-c2cccc(-c3nc4ccc(F)cc4[nH]3)c2)c1` (configuration not stated), the growth inhibition in experiment [1] was 65% (active); in experiment [4], 101% (active). Also, the inhibition in experiment [2] was 10%; in experiment [3], 5%. The result in experiment [5], in experiment [6], in experiment [7] and in experiment [8] was inactive.
`CN(C)CCCNCc1ccc(-c2ccc(CNCCOc3ccccc3)cc2)cc1`: the figures for the growth inhibition in experiment [1] and in experiment [4] were 53% (active) and 100% (active), respectively. The inhibition in experiment [2] is 27%; in experiment [3], 0%. Besides, the outcome in experiment [5], in experiment [6], in experiment [7] and in experiment [8] was inactive.
Consider `CC(C)c1ccc(NC(=O)c2ccc(CN3CCCN(Cc4cccc(Cl)c4)CC3)cc2)cc1`, for which the growth inhibition in experiment [1] was 12%; in experiment [4], 90% (active). Also, the inhibition in experiment [2] was 45%; in experiment [3] it was 5%. In addition, the result in experiment [5], in experiment [6], in experiment [7] and in experiment [8] was inactive.
For `CC(C)(C)c1cc(Cn2ccnc2)cc(C(C)(C)C)c1O`, the growth inhibition was 3% in experiment [1] and 85% (active) in experiment [4]. Moreover, the inhibition in experiment [2] was 4%; in experiment [3] it was -2%. Also, the result in experiment [5], in experiment [6], in experiment [7] and in experiment [8] was inactive.
